The text below walks through data of PubChem BioAssay (NCI).

This is part of a sample that, as a whole, favours compounds with a hit. Of some 79,000 tested, about 15% had one in any assay. Unmarked numbers belong to inactive results. Active and inactive are the calls of the source. Rule as the data show it: active = growth inhibition above about 70%; inactive = the rest.

A short description of test [1]: NCI Yeast Anticancer Drug Screen. Data for the rad50 strain (AID 155).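 Also: 0% = growth of vehicle-only cultures of the same strain.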 The conditions noted are these: S. cerevisiae rad50 strain growth inhibition, hits give high values. The essentials: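 Inhibition values express reduced yeast growth in compound-treated cultures relative to vehicle-treated controls.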
Test [2] in a line: NCI Yeast Anticancer Drug Screen. Data for the mec2-1 strain (AID 157). The note with it: S. cerevisiae mec2-1 strain, hits give high values. The essentials:
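Readout is yeast growth inhibition, normalised to vehicle-treated controls, in the mec2-1 strain exposed to compound.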

Test [3] in a line: NCI Yeast Anticancer Drug Screen. Data for the sgs1 mgt1 strain (AID 161).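 Also: 0% = growth of cultures given vehicle only.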 The note with it: S. cerevisiae sgs1 mgt1 strain, hits give high values. The essentials: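 Compounds are added to genetically altered yeast, and growth is compared with cultures given vehicle alone to give percent inhibition.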
A short description of test [4]: NCI Yeast Anticancer Drug Screen. Data for the cln2 rad14 strain (AID 165).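 Also: 0% = growth equal to vehicle treated cultures.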 The conditions noted are these: S. cerevisiae cln2 rad14 strain, hits give high values. The essentials: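 Relative to vehicle controls, growth inhibition of compound-treated cln2 rad14 yeast was recorded.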
Test [5] in a line: NCI Yeast Anticancer Drug Screen. Data for the bub3 strain (AID 167). The note with it: S. cerevisiae bub3 mutant strain, hits give high values. The essentials: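 Steps: expose the mutant yeast strain to compound; grow alongside vehicle-treated cultures; measure growth; express inhibition against the vehicle cultures.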
Test [6] can be described thus: NCI Yeast Anticancer Drug Screen. Data for the mlh1 rad18 strain (AID 175). The note with it: S. cerevisiae mlh1 rad18 strain growth inhibition, hits give high values. The essentials: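 Test agents were incubated with a yeast strain of defined genotype (DNA damage repair defect). Inhibition of growth was derived by comparison with vehicle-exposed cultures.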
Where [7] appears, read: at 5.0 µM (retest, dose inferred, filed as 0.5).
Setting [8] is: at 50.0 µM (retest, dose inferred, filed as 5.0).

With `O=C(Nc1ccc(C(=O)c2ccccc2)cc1)Nc1ccc(Cl)c(Cl)c1`, the growth inhibition in test [1] (setting [7]) is 23%; in test [1] (setting [8]) it was 96% (active); in test [1] (at 50.0 µM) it was 92.5% (active); in test [2] (setting [7]) it was 9%; in test [2] (setting [8]), 97% (active); in test [2] (at 50.0 µM), 95.2% (active). Moreover, the growth inhibition in test [3] (setting [7]) was 23%; in test [3] (setting [8]), 97% (active); in test [3] (at 50.0 µM), 94.8% (active); in test [4] (setting [7]), 30%; in test [4] (setting [8]), 91% (active); in test [4] (at 50.0 µM), 94.5% (active). Besides, the growth inhibition in test [5] (setting [7]) is 31%; in test [5] (setting [8]), 98% (active); in test [5] (at 50.0 µM), 96.1% (active); in test [6] (setting [7]) it was 38%; in test [6] (setting [8]), 97% (active); in test [6] (at 50.0 µM), 94.7% (active).
In the case of `O=[N+]([O-])OC1CCCC(O[N+](=O)[O-])c2c1n([O-])c1ccccc1[n+]2=O` (configuration not stated), the growth inhibition in test [1] (setting [7]) was 53%; in test [1] (setting [8]), 91% (active); in test [1] (at 50.0 µM) it was 89.3% (active); in test [2] (setting [7]), 40%; in test [2] (setting [8]), 86% (active); in test [2] (at 50.0 µM), 21.2%. The growth inhibition is 58% in test [3] (setting [7]); 94% (active) in test [3] (setting [8]); 82.5% (active) in test [3] (at 50.0 µM); 39% in test [4] (setting [7]); 84% (active) in test [4] (setting [8]); 47.1% in test [4] (at 50.0 µM). Besides, the growth inhibition in test [5] (setting [7]) was 19%; in test [5] (setting [8]) it was 73% (active); in test [5] (at 50.0 µM) it was 17.5%; in test [6] (setting [7]), 53%; in test [6] (setting [8]), 94% (active); in test [6] (at 50.0 µM), 84% (active).
For `CCC(=O)/C(=C\I)c1ccccc1`, the growth inhibition in test [1] (setting [7]) was 26%; in test [1] (setting [8]), 26%; in test [1] (at 50.0 µM), 89.3% (active); in test [2] (setting [7]), -6%; in test [2] (setting [8]) it was -6%; in test [2] (at 50.0 µM), 92.2% (active). In addition, the growth inhibition in test [3] (setting [7]) is 23%; in test [3] (setting [8]), 23%; in test [3] (at 50.0 µM) it was 86.7% (active); in test [4] (setting [7]), 8%; in test [4] (setting [8]), 8%; in test [4] (at 50.0 µM) it was 89.9% (active). In addition, the growth inhibition in test [5] (setting [7]) is 7%; in test [5] (setting [8]), 7%; in test [5] (at 50.0 µM), 89.5% (active); in test [6] (setting [7]), 21%; in test [6] (setting [8]), 21%; in test [6] (at 50.0 µM), 85.5% (active).
As to `O=C1C2=Cc3ccccc3CCN2c2ccccc21`, the growth inhibition in test [1] (setting [7]) was 4%; in test [1] (setting [8]), 4%; in test [1] (at 50.0 µM), 88.3% (active); in test [2] (setting [7]), -6%; in test [2] (setting [8]) it was -6%; in test [2] (at 50.0 µM) it was 90.7% (active). For the same compound, the growth inhibition in test [3] (setting [7]) was 1%; in test [3] (setting [8]) it was 1%; in test [3] (at 50.0 µM), 89.8% (active); in test [4] (setting [7]), -8%; in test [4] (setting [8]) it was -8%; in test [4] (at 50.0 µM), 86.2% (active). Besides, the growth inhibition in test [5] (setting [7]) is 2%; in test [5] (setting [8]), 2%; in test [5] (at 50.0 µM), 89.8% (active); in test [6] (setting [7]), 2%; in test [6] (setting [8]) it was 2%; in test [6] (at 50.0 µM) it was 83.1% (active).
Turning to `C#CC(C)(C)Nc1c2ccccc2nc2ccccc12`, the growth inhibition in test [1] (setting [7]) is 7%; in test [1] (setting [8]), 98% (active); in test [1] (at 50.0 µM), 98.2% (active); in test [2] (setting [7]), 2%; in test [2] (setting [8]), 97% (active); in test [2] (at 50.0 µM) it was 94.6% (active). The growth inhibition in test [3] (setting [7]) was -1%; in test [3] (setting [8]), 98% (active); in test [3] (at 50.0 µM) it was 98.8% (active); in test [4] (setting [7]), 0%; in test [4] (setting [8]), 94% (active); in test [4] (at 50.0 µM) it was 93.7% (active). Also, the growth inhibition in test [5] (setting [7]) is -2%; in test [5] (setting [8]), 98% (active); in test [5] (at 50.0 µM), 97.5% (active); in test [6] (setting [7]), 11%; in test [6] (setting [8]), 98% (active); in test [6] (at 50.0 µM), 98.7% (active).
As for `CC(=O)N1CCC(Cc2ccccc2)CC1`, the growth inhibition in test [1] (setting [7]) is -105%; in test [1] (setting [8]), 95% (active); in test [1] (at 50.0 µM), 2.3%; in test [2] (setting [7]) it was -46%; in test [2] (setting [8]) it was 80% (active); in test [2] (at 50.0 µM) it was 18.3%. For the same compound, the growth inhibition was -49% in test [3] (setting [7]); 92% (active) in test [3] (setting [8]); 11.2% in test [3] (at 50.0 µM); -55% in test [4] (setting [7]); 70% (active) in test [4] (setting [8]); 56.9% in test [4] (at 50.0 µM). The growth inhibition in test [5] (setting [7]) is -51%; in test [5] (setting [8]), 89% (active); in test [5] (at 50.0 µM), 22.4%; in test [6] (setting [7]) it was -103%; in test [6] (setting [8]), 91% (active); in test [6] (at 50.0 µM), 25%.
Turning to `CC(=O)C1C(S)CC2C3CC=C4CC(O)CCC4(C)C3CCC21C` (configuration not stated), the growth inhibition is 1% in test [1] (setting [7]); 98% (active) in test [1] (setting [8]); 98.8% (active) in test [1] (at 50.0 µM); 7% in test [2] (setting [7]); 98% (active) in test [2] (setting [8]); 98.5% (active) in test [2] (at 50.0 µM). In addition, the growth inhibition in test [3] (setting [7]) is -8%; in test [3] (setting [8]), 98% (active); in test [3] (at 50.0 µM), 98.7% (active); in test [4] (setting [7]), -7%; in test [4] (setting [8]) it was 98% (active); in test [4] (at 50.0 µM), 98% (active). Besides, the growth inhibition in test [5] (setting [7]) was 8%; in test [5] (setting [8]), 98% (active); in test [5] (at 50.0 µM) it was 50.9%; in test [6] (setting [7]), 0%; in test [6] (setting [8]), 98% (active); in test [6] (at 50.0 µM), 98.8% (active).
For the compound `O=CNc1ccc2c(c1)Cc1cc(NC=O)ccc1-2`, the growth inhibition in test [1] (setting [7]) was -4%; in test [1] (setting [8]), 81% (active); in test [1] (at 50.0 µM) it was 91% (active); in test [2] (setting [7]), -3%; in test [2] (setting [8]) it was 25%; in test [2] (at 50.0 µM), 34.5%. Further, the growth inhibition in test [3] (setting [7]) is 18%; in test [3] (setting [8]) it was 82% (active); in test [3] (at 50.0 µM), 91.4% (active); in test [4] (setting [7]), -34%; in test [4] (setting [8]), 10%; in test [4] (at 50.0 µM), -6.85%. For the same compound, the growth inhibition in test [5] (setting [7]) was 2%; in test [5] (setting [8]) it was -9%; in test [5] (at 50.0 µM), 7.8%; in test [6] (setting [7]), 14%; in test [6] (setting [8]) it was 79% (active); in test [6] (at 50.0 µM) it was 74.2% (active).
For the compound `CC(C)/C=N/N(CCOC(=O)Nc1ccccc1)C(=O)Nc1ccccc1`, the growth inhibition was 8% in test [1] (setting [7]); -6% in test [1] (setting [8]); -3.85% in test [1] (at 50.0 µM); -6% in test [2] (setting [7]); -12% in test [2] (setting [8]); 14.3% in test [2] (at 50.0 µM). Besides, the growth inhibition in test [3] (setting [7]) was -1%; in test [3] (setting [8]), -6%; in test [3] (at 50.0 µM) it was -12.7%; in test [4] (setting [7]), -5%; in test [4] (setting [8]), -1%; in test [4] (at 50.0 µM), 82.2% (active). For the same compound, the growth inhibition is -7% in test [5] (setting [7]); -9% in test [5] (setting [8]); 16.1% in test [5] (at 50.0 µM); -3% in test [6] (setting [7]); -5% in test [6] (setting [8]); 6.9% in test [6] (at 50.0 µM).
